Outcome and AC50 data for 18 compounds are collected here from PubChem BioAssay (EPA / NIEHS).

Read-out in test [1]: Monocyte Chemoattractant Protein-1 (MCP1), CCL2 (gene 6347)
Briefly: BSK_SAg_MCP1: BioMAP Diversity Plus: SAg Assay for Monocyte Chemoattractant Protein-1 (MCP1) Biomarker Activity (AID 2283090). The note with it: primary human HUVEC with PBMC; actives raise or lower the signal. A digest of the protocol:
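Values derive from bidirectional fitting of ELISA-measured MCP1 against DMSO controls. Readings were taken 24 h after dosing human vascular endothelial cells co-cultured with peripheral blood mononuclear cells under superantigen stimulation.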

Read-out in test [2]: E-selectin (Homo sapiens) (UniProt P16581)
Briefly: BSK_SAg_Eselectin: BioMAP Diversity Plus: SAg Assay for Eselectin Biomarker Activity (AID 2283091). The note with it: primary human HUVEC with PBMC; actives raise or lower the signal. Summed up: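 E-selectin ELISA readout at 24 h post-dosing in human umbilical vein endothelial cell/PBMC co-culture; gain or loss of signal fitted relative to DMSO baseline.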

Read-out in test [3]: Monokine induced gamma interferon (MIG), CXCL9 (gene 4283)
Briefly: BSK_SAg_MIG: BioMAP Diversity Plus: SAg Assay for Monokine induced gamma interferon (MIG) Biomarker Activity (AID 2283092). The settings on record: primary human HUVEC with PBMC; actives raise or lower the signal. A digest of the protocol:
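ELISA readout of MIG/CXCL9; primary human umbilical vein endothelial cells co-cultured with peripheral blood mononuclear cells; 24 h post-dose; gain/loss fit vs DMSO baseline.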

Test [4] in a line: BSK_SAg_PBMCCytotoxicity: PBMC Cytotoxicity Assessment in the BioMAP Diversity Plus: SAg Assay (AID 2283093).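 Further: fitted both ways against DMSO so a hit may be loss or gain of signal.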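 On AC50: PBMC superantigen activated with SEB plus TSST-1 one hour after compound addition.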 The note with it: primary human HUVEC with PBMC. A digest of the protocol:
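PBMC viability by Alamar Blue reduction, fluorescence read at 546/580 nm after 6 h dye exposure. Cells were dosed 1 h before SEB plus TSST-1 activation (20 ng/mL final each), then held 90 h; endothelial/PBMC human co-culture.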

Read-out in test [5]: Interleukin-8 (IL8), CXCL8 (gene 3576)
Put plainly: BSK_SAg_IL8: BioMAP Diversity Plus: SAg Assay for Interleukin-8 (IL8) Biomarker Activity (AID 2283094). The note with it: primary human HUVEC with PBMC; actives raise or lower the signal. Summed up: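 ELISA readout of IL-8 from a superantigen-activated endothelial/PBMC primary human co-culture, taken 24 h post-dosing and fitted in both directions against DMSO; parallel SRB total-protein staining flags overt cytotoxicity.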

A short description of test [6]: BSK_SAg_Proliferation: Cell Proliferation Assessment in the BioMAP Diversity Plus: SAg Assay (AID 2283095).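 Further: relative cell number as total protein by SRB absorbance in sub-confluent culture.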 The note with it: primary human HUVEC with PBMC. A digest of the protocol: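 Relative cell number in the endothelial cell/PBMC co-culture was quantified at 96 h by SRB staining (0.1% SRB, 10% TCA fixation, read at 560 nm). Curves were fitted in both directions relative to DMSO baseline.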

A short description of test [7]: BSK_SAg_SRB: Viability Assessment in the BioMAP Diversity Plus: SAg Assay (AID 2283096).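 Further: cells read one day after compound addition; hits may be either gain or loss of signal compared with DMSO.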 The settings on record: primary human HUVEC with PBMC. Summed up: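 Compounds were added to a human vascular co-culture of umbilical vein endothelium and PBMC. After 24 h, parallel cultures were fixed with 10% TCA, stained with 0.1% sulforhodamine B and read at 560 nm. Gain or loss of signal was fitted relative to DMSO.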

Test [8] deals with human CYP2A6, CYP2A6 (gene 1548) (UniProt P11509). Briefly: NVS_ADME_hCYP2A6: NovaScreen (NVS) CYP450-related Enzyme Activity (ADME) Assay for human CYP2A6 (AID 2283099; active means hit-call score of the fitted dose curve at least 0.9, where 1 is the maximum). A digest of the protocol: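 Insect-cell-expressed human CYP2A6 enzyme activity measured by fluorescence intensity 0.5 hour post-dosing. Compounds screened at 10 uM in duplicate, then hits tested singly in concentration series (max 20 uM); acetonitrile baseline.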

The target of test [9] is human CYP19A1, CYP19A1 (gene 1588) (UniProt P11511). Briefly: NVS_ADME_hCYP19A1: NovaScreen (NVS) CYP450-related Enzyme Activity (ADME) Assay for human CYP19A1 (AID 2283098; active means hit-call score of the fitted dose curve at least 0.9, where 1 is the maximum;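 on AC50: potency for inhibitors seen as loss of fluorescent enzyme signal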). Summed up:
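Fluorescence intensity read-out; activity taken as signal loss relative to acetonitrile vehicle. Extracted enzyme, specific substrate, no cells, 0.5 h exposure. Duplicate single-point screen at 10 uM, then concentration–response follow-up for actives.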

Test [10] has as its target human CYP1A1, CYP1A1 (gene 1543) (UniProt P04798). Briefly: NVS_ADME_hCYP1A1: NovaScreen (NVS) CYP450-related Enzyme Activity (ADME) Assay for human CYP1A1 (AID 2283100; active means hit-call score of the fitted dose curve at least 0.9, where 1 is the maximum). A digest of the protocol: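 Read-out: fluorescence intensity from enzymatic turnover of substrate by recombinant CYP1A1, loss of signal indicating inhibition. Incubation 1 h post-dose. Primary single-point 10 uM in duplicate; actives rerun singly with top concentration 20 uM.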

Where “and” joins values, the source holds several entries; their conditions need not be identical. Equal entries are not always repeated. Inconclusive results are not listed. Calls of active or inactive are those of the source. How the source made its calls, unless noted: active means hit-call score of the fitted dose curve at least 0.9, where 1 is the maximum; inactive means score below 0.9.

What is called AC50 is the concentration at which the activity in the assay is half-maximal.

Sequence of human CYP19A1, CYP19A1 (gene 1588) (P11511 whole entry, looked up): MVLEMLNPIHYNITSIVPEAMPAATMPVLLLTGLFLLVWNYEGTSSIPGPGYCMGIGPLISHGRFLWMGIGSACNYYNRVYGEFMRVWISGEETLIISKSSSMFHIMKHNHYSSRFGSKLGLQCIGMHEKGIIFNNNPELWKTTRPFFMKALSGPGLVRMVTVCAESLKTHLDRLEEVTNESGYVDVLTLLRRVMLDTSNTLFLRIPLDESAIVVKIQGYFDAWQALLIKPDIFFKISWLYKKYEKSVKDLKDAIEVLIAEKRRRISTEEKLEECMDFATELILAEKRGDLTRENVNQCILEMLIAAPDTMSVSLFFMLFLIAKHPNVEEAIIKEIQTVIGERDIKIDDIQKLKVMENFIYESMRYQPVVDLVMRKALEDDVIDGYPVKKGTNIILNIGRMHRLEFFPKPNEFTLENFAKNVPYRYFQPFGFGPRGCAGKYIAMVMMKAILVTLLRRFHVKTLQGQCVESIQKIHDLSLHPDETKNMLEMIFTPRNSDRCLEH
Sequence of E-selectin (Homo sapiens) (P16581 whole entry, looked up): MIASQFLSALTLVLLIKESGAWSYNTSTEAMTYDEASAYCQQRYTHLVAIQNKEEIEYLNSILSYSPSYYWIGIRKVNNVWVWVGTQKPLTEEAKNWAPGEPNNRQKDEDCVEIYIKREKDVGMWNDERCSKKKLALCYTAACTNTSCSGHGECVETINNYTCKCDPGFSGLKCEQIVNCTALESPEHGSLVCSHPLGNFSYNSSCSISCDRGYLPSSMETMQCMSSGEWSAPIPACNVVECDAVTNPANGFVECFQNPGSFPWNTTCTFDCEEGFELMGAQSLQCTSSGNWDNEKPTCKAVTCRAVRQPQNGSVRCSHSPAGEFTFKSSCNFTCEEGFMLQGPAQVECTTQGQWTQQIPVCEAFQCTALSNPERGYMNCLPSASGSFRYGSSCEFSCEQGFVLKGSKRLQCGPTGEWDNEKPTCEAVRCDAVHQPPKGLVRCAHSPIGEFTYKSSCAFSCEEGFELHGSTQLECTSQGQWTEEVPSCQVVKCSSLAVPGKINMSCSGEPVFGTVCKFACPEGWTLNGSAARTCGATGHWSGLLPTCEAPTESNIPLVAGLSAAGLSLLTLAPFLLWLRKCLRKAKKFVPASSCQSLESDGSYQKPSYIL
Sequence of human CYP1A1, CYP1A1 (gene 1543) (P04798 whole entry, looked up): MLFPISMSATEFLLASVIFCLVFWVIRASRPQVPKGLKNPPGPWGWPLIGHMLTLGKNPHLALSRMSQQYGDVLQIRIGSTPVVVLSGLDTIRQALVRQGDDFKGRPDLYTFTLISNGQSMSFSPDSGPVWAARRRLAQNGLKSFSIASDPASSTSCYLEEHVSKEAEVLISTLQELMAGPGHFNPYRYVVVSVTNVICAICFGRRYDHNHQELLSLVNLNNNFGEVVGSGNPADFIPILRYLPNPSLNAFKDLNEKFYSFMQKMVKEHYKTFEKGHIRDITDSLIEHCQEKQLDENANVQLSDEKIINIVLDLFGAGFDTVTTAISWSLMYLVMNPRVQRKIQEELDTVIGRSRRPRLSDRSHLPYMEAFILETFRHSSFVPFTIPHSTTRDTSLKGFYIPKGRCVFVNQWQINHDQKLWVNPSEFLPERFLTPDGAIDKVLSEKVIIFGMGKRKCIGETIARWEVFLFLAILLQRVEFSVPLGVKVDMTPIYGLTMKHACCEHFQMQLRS
Sequence of human CYP2A6, CYP2A6 (gene 1548) (P11509 whole entry, looked up): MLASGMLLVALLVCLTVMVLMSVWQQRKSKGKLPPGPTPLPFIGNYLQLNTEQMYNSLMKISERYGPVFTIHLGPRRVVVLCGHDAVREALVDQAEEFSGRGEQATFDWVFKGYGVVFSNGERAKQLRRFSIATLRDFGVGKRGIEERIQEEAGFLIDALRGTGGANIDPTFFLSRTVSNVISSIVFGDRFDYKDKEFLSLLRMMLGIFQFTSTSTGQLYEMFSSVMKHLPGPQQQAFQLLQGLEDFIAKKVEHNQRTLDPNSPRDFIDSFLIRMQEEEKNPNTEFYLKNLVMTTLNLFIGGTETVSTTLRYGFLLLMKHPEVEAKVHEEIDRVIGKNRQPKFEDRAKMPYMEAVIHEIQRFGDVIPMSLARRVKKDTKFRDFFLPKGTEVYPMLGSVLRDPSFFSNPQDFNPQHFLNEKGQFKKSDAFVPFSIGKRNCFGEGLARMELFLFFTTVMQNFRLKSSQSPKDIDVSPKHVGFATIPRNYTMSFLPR

For the compound `Nc1c(Cl)cc([N+](=O)[O-])cc1Cl`, the result in [1], in test [3], in test [4], in [5], in test [6] and in test [7] was inactive. In addition, the results for the AC50 in test [2] and in test [8] were 10.1 µM (active) and 2.05 µM (active), respectively.

As for `CC(COc1ccc(Oc2ccccc2)cc1)Oc1ccccn1` (stereo unspecified), the result in test [1], in test [2], in test [3] and in [5] was inactive. In addition, the results for the AC50 in test [4], in test [6] and in [7] were 12 µM (active), 26.7 µM (active) and 7.1 µM (active), respectively.

With `CCNc1nc(Cl)nc(NC(C)(C)C#N)n1`, the result in [1], in test [3], in test [4], in test [5] and in test [7] was inactive. The AC50 in [2] is 4.59 µM (active).

Consider `S=C1NCCN1`, for which the outcome in [1], in test [2], in [3], in test [4], in test [5] and in test [7] was inactive. Moreover, in test [9], the outcome was inactive. In test [8], the AC50 was 3.94 µM (active).

As to `CNC(=O)ON=C(SC)C(=O)N(C)C`, the result in [1], in test [2], in test [3], in test [4], in test [5] and in test [7] was inactive. For the same compound, the result in [9] was inactive.

For `COP(=O)(OC)SCn1c(=O)oc2cc(Cl)cnc21`, the result in test [1], in [3], in [4] and in [5] was inactive. Moreover, the AC50 in test [2] is 20 µM (active); in [7] it was 13.4 µM (active).

In the case of `CON=C(C(=O)OC)c1ccccc1CON=C(C)c1cccc(C(F)(F)F)c1`, the AC50 in test [1] is 4.09 µM (active); in [2], 2.08 µM (active); in test [3], 8.87 µM (active); in [4], 1.59 µM (active); in [5] it was 3.2 µM (active); in test [7] it was 3.82 µM (active).

For `CC(C1CC1)C(O)(Cn1cncn1)c1ccc(Cl)cc1` (stereo unspecified), the result in [1], in test [2], in test [3], in [4], in [5] and in [7] was inactive. Besides, in test [9], the concentration at half-maximal activity (AC50) is 5.27 µM (active).

Regarding `CCOP(=O)(OCC)Oc1cc(C)nc(C(C)C)n1`, the outcome in test [1], in test [2], in test [3], in test [4], in test [5] and in test [7] was inactive. In addition, the outcome in test [9] was inactive.

Turning to `CSc1nc(NC(C)C)nc(NC(C)C)n1`, the concentration at half-maximal activity (AC50) was 36.5 µM (active) in [1] and 6.84 µM (active) in test [10]. For the same compound, the result in test [2], in test [3], in test [4], in test [5], in test [7] and in [9] was inactive.

`COP(=O)(NC(C)=O)SC` (stereo unspecified): the outcome in test [1], in test [2], in test [3], in test [4], in test [5] and in [7] was inactive. Further, the compound was called inactive in test [9].

On to `CC1(C(=O)Nc2ccc(O)c(Cl)c2Cl)CCCCC1`, for which the outcome in test [1], in [2], in test [3], in test [4], in test [5] and in test [7] was inactive.

For the compound `CCOP(=O)(NC(C)C)Oc1ccc(SC)c(C)c1` (stereo unspecified), the result in [1], in [2], in test [3], in [4], in [5] and in test [7] was inactive. Moreover, in test [10], the AC50 was 4.81 µM (active).

As to `CCOP(=S)(OCC)Oc1ccc2c(C)c(Cl)c(=O)oc2c1`, the outcome in [1], in test [3], in test [4], in [5] and in test [7] was inactive. For the same compound, the AC50 was 5.21 µM (active) in test [2] and 0.352 µM (active) in [10].

Turning to `CC(C)=CC1C(C(=O)OCN2C(=O)C3=C(CCCC3)C2=O)C1(C)C` (stereo unspecified), the AC50 in [1] was 18.2 µM (active); in test [2], 14.4 µM (active); in [3], 34.2 µM (active); in test [4], 26.1 µM (active); in test [6], 26.1 µM (active). In addition, the result in [7] was inactive.

Regarding `CN(C)C(=O)Nc1cccc(C(F)(F)F)c1`, the outcome in test [1], in [2], in test [3], in test [4], in [5] and in [7] was inactive.

For the compound `O=c1ccc(=O)[nH][nH]1`, the result in [1], in test [2], in test [3], in test [4], in [5] and in [7] was inactive.

Take `O=[N+]([O-])c1cc(C(F)(F)F)c(Cl)c([N+](=O)[O-])c1Nc1ncc(C(F)(F)F)cc1Cl`: the half-maximal activity concentration (AC50) in test [1] is 2.24 µM (active) and 3.79 µM (active); in [2], 1.51 µM (active) and 2.65 µM (active); in test [3], 3.49 µM (active) and 2.45 µM (active); in test [4], 814 nM (active) and 2.03 µM (active); in [5], 1.81 µM (active) and 3.64 µM (active); in test [7] it was 3.84 µM (active).
